The panel holds about 79,000 compounds, 15% with a hit somewhere; the sample as a whole holds those more often. Values without a mark were called inactive. Activity calls are given as the source filed them. Rule as the data show it: active = growth inhibition above about 70%; inactive = the rest.
Experiments:
[1] = NCI Yeast Anticancer Drug Screen. Data for the rad50 strain (AID 155);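 also: 0% = growth of vehicle-only cultures of the same strain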; settings: S. cerevisiae rad50 strain growth inhibition, active compounds read high
In short: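 Compounds were tested on a yeast strain with an engineered DNA damage repair alteration; the reported value is growth inhibition normalised to vehicle treatment.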

[2] = NCI Yeast Anticancer Drug Screen. Data for the mec2-1 strain (AID 157); settings: S. cerevisiae mec2-1 strain, active compounds read high
In short: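 mec2-1 yeast strain, carrying an alteration in DNA damage repair or cell cycle control, was exposed to compounds; growth inhibition was measured relative to vehicle-treated controls.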

[3] = NCI Yeast Anticancer Drug Screen. Data for the sgs1 mgt1 strain (AID 161);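 also: 0% = growth of cultures given vehicle only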; settings: S. cerevisiae sgs1 mgt1 strain, active compounds read high
In short: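 Growth of a repair-deficient yeast mutant was monitored after compound treatment and expressed as inhibition relative to vehicle-treated cultures.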

[4] = NCI Yeast Anticancer Drug Screen. Data for the cln2 rad14 strain (AID 165);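 also: 0% = growth equal to vehicle treated cultures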; settings: S. cerevisiae cln2 rad14 strain, active compounds read high
In short: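 Yeast carrying cln2 and rad14 alterations (cell cycle control and DNA damage repair) were exposed to compounds. Growth inhibition was measured against vehicle-treated controls.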

[5] = NCI Yeast Anticancer Drug Screen. Data for the bub3 strain (AID 167); settings: S. cerevisiae bub3 mutant strain, active compounds read high
In short: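 Growth of a checkpoint-deficient yeast mutant is measured after compound exposure. Values represent inhibition relative to vehicle.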

[6] = NCI Yeast Anticancer Drug Screen. Data for the mlh1 rad18 strain (AID 175); settings: S. cerevisiae mlh1 rad18 strain growth inhibition, active compounds read high
In short: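 Growth inhibition of the yeast strain was measured after compound exposure and expressed relative to vehicle-treated controls. The strain carries defined defects in DNA damage repair.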

[7] = at 5.0 µM (retest, dose inferred, filed as 0.5)
[8] = at 50.0 µM (retest, dose inferred, filed as 5.0)

Row | Structure (SMILES) | growth inhibition [1, 7] [%] | growth inhibition [1, 8] | growth inhibition ([1]; at 50.0 µM) | growth inhibition [2, 7] [%] | growth inhibition [2, 8] | growth inhibition ([2]; at 50.0 µM) | growth inhibition [3, 7] [%] | growth inhibition [3, 8] | growth inhibition ([3]; at 50.0 µM) | growth inhibition [4, 7] [%] | growth inhibition [4, 8] | growth inhibition ([4]; at 50.0 µM) | growth inhibition [5, 7] | growth inhibition [5, 8] | growth inhibition ([5]; at 50.0 µM) | growth inhibition [6, 7] [%] | growth inhibition [6, 8] | growth inhibition ([6]; at 50.0 µM)
1 | CCOC(=O)/C=C1/C(=O)OC2C1OC1OC(C)(C)OC12 (stereo not given) | 9 | 99% (active) | 6.3% | 16 | 100% (active) | 34.8% | -5 | 100% (active) | 57% | 37 | 100% (active) | -15.1% | 33% | 100% (active) | 26.1% | 7 | 99% (active) | 54.8%
2 | COC(=O)C12CCC(C)(C)CC1C1=CCC3C4(C)CC(O)C(O)C(C)(C(=O)OC)C4CCC3(C)C1(CO)CC2 (stereo not given) | 30 | 97% (active) | 91.5% (active) | 30 | 99% (active) | 91.7% (active) | 15 | 99% (active) | 91.8% (active) | 39 | 99% (active) | 91.4% (active) | 26% | 99% (active) | 88.8% (active) | 31 | 98% (active) | 85.8% (active)
3 | O=C(Oc1c(Cl)cc(Cl)c(Cl)c1Cl)Oc1c(Cl)cc(Cl)c(Cl)c1Cl | 4 | 1% | -1.15% | 5 | 4% | 15.2% | 6 | -11% | 0.3% | 6 | -11% | 6.85% | 4% | 0% | 70% (active) | 1 | -1% | 0.15%
4 | CCCCP(CCCC)(CCCC)=C(C(=O)OC)C(C(=O)OC)=C1SC(C(=O)OC)=C(C(=O)OC)S1 | 18 | 39% | -4.9% | 4 | 16% | 10.3% | 63 | 26% | -9.3% | 47 | 38% | 13.1% | 79% (active) | 47% | -7.6% | 23 | 51% | 4.8%
5 | CC(=O)N1C(c2[nH]c3ccccc3c2Cc2ccccc2)CCN1c1ccccc1 (stereo not given) | -27 | 94% (active) | 84.9% (active) | -14 | 98% (active) | 87% (active) | -20 | 94% (active) | 88.3% (active) | -12 | 96% (active) | 85.7% (active) | -18% | 96% (active) | 87.5% (active) | -27 | 95% (active) | 83.8% (active)
6 | Clc1cc2c(c3ncccc13)OCN(Cc1ccccc1)C2 | 16 | 76% (active) | 99.2% (active) | 1 | 33% | 99.5% (active) | 14 | 98% (active) | 99.5% (active) | 9 | 98% (active) | 99.2% (active) | -3% | 99% (active) | 99.4% (active) | 23 | 99% (active) | 99.3% (active)
7 | CC1OC(CC(=O)O)Cc2c1c(O)c1c(O)cc(-c3cc(=O)c4c(=O)c5c(c(=O)c=4c3=O)CC(CC(=O)O)OC5C)c(O)c1c2O (stereo not given) | -3 | 6% | -7.4% | 3 | 2% | 7.35% | -1 | 2% | 54.4% | 1 | 29% | -24.4% | 22% | 14% | 11.3% | 0 | 2% | 15.7%
8 | C/C(=N/NC(=O)Nc1ccc(N=Nc2ccccc2)cc1)c1cccnc1 | -10 | -6% | 12.7% | -3 | -11% | -9.55% | 2 | 21% | 19.6% | 36 | -51% | -1.5% | 7% | 4% | 10.8% | 5 | 25% | 14.3%
9 | C[n+]1c(-c2ccc(/C=N/NC(=O)c3ccc(C(=O)N/N=C/c4ccc(-c5cn6ccccc6[n+]5C)cc4)nc3)cc2)cn2ccccc21 | 35 | 99% (active) | 99.2% (active) | 14 | 99% (active) | 98.8% (active) | 35 | 99% (active) | 98.8% (active) | 34 | 99% (active) | 99% (active) | 24% | 99% (active) | 98.9% (active) | 50 | 99% (active) | 99.1% (active)
10 | O=C(C1=NNC(c2ccccc2)C1C(=O)c1ccccc1)c1ccccc1 (stereo not given) | -1 | 82% (active) | 74.8% (active) | -7 | 65% | 30.6% | 2 | 84% (active) | 79% (active) | 2 | 67% | 67% | -10% | 86% (active) | 75% (active) | 4 | 86% (active) | 81.2% (active)
